Assay results: PubChem BioAssay
Calls of active or inactive are those of the source.

Key:
[1] = tested on: PRMT1 (protein arginine N-methyltransferase 1); assay: PRMT1 binders on small-molecule microarrays, primary screen, biochemical, small-molecule microarray, 635 nm fluorescence (AID 1088); details: small-molecule microarray binding, higher = more signal;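 further: binding of Prmt1 protein to compounds spotted on small-molecule microarray slides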
[2] = yeast growth modulation, basal conditions, primary screen, YJM789 clinical isolate, OD600, 24 h (AID 1089);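 further: growth of clinical yeast isolate S. cerevisiae YJM 789 seeded 1000 cells per well; test concentration not given here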; details: S. cerevisiae YJM789 growth, higher = more signal, called active from +8 up or from −8 down
[3] = fission yeast growth modulation, primary screen, strain 972, OD600, 24 h, no modulator (AID 1090);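 further: basal condition with compound alone and no growth modifier present; test concentration not given here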; details: S. pombe 972 growth, higher = more signal, called active from +8 up or from −8 down
[4] = S. cerevisiae growth modulation with rapamycin, primary screen, strain BY4716, OD600, 96 h (AID 1091); details: higher = more signal, called active from +8 up or from −8 down; further: test concentration not given here
[5] = target: Torsin-1A-interacting protein 2 (Homo sapiens) (UniProt Q8NFQ8); assay: LULL1 binders on small-molecule microarray, primary screen, cell lysate, human LULL1 lysate, 635/667 nm fluorescence (AID 1092); details: hLULL1 lysate binding, 635 nm fluorescence, higher = more signal;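 further: probe is lysate of COS7 cells overexpressing human LULL1; score merges per-feature 667 nm fluorescence with signal-to-noise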
Sequence of Torsin-1A-interacting protein 2 (Homo sapiens) (Q8NFQ8 whole entry, looked up): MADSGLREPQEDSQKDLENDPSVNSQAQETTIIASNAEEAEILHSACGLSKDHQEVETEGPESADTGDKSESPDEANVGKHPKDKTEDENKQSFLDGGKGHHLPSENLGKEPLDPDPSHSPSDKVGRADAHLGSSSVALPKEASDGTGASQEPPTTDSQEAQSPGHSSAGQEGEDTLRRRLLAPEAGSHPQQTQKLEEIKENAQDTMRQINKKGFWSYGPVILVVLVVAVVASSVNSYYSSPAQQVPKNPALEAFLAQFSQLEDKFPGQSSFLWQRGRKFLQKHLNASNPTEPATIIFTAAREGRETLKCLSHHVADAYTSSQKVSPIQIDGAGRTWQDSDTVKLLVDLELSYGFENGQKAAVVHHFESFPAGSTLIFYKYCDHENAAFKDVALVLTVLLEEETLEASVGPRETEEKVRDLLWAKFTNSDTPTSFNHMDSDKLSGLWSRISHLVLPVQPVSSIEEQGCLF

[6] = E. coli growth modulation, two-sided OD650, primary screen, E. coli filamentation project, strain DRC41, 24 h (AID 1093); details: OD650, 24 h, higher = more signal, called active from +8 up or from −8 down;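 further: MC1000 strain lacking acrAB efflux and sulA so SOS filamentation is blocked; test concentration not given here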
[7] = small-molecule microarray binders of probe aLefty2, primary screen, biochemical, biotinylated probe, 635/667 nm fluorescence (AID 1094); details: higher = more signal;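 further: score merges spot fluorescence near 667 nm with spot signal-to-noise ratio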
[8] = tested on: Noggin (protein binding on small-molecule microarray); assay: Noggin binders on small-molecule microarray, primary screen, biochemical, 635/667 nm fluorescence (AID 1095); details: 635 nm fluorescence, higher = more signal;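 further: score merges 667 nm feature fluorescence with signal to noise over triplicate slides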
[9] = target: Neurogenic locus notch homolog protein 3 (Homo sapiens) (UniProt Q9UM47); assay: NOTCH3 binders on small-molecule microarray, primary screen, biochemical, 635/667 nm fluorescence (AID 1096); details: NOTCH3 binding, 635 nm fluorescence, higher = more signal
Sequence of Neurogenic locus notch homolog protein 3 (Homo sapiens) (Q9UM47 whole entry, looked up): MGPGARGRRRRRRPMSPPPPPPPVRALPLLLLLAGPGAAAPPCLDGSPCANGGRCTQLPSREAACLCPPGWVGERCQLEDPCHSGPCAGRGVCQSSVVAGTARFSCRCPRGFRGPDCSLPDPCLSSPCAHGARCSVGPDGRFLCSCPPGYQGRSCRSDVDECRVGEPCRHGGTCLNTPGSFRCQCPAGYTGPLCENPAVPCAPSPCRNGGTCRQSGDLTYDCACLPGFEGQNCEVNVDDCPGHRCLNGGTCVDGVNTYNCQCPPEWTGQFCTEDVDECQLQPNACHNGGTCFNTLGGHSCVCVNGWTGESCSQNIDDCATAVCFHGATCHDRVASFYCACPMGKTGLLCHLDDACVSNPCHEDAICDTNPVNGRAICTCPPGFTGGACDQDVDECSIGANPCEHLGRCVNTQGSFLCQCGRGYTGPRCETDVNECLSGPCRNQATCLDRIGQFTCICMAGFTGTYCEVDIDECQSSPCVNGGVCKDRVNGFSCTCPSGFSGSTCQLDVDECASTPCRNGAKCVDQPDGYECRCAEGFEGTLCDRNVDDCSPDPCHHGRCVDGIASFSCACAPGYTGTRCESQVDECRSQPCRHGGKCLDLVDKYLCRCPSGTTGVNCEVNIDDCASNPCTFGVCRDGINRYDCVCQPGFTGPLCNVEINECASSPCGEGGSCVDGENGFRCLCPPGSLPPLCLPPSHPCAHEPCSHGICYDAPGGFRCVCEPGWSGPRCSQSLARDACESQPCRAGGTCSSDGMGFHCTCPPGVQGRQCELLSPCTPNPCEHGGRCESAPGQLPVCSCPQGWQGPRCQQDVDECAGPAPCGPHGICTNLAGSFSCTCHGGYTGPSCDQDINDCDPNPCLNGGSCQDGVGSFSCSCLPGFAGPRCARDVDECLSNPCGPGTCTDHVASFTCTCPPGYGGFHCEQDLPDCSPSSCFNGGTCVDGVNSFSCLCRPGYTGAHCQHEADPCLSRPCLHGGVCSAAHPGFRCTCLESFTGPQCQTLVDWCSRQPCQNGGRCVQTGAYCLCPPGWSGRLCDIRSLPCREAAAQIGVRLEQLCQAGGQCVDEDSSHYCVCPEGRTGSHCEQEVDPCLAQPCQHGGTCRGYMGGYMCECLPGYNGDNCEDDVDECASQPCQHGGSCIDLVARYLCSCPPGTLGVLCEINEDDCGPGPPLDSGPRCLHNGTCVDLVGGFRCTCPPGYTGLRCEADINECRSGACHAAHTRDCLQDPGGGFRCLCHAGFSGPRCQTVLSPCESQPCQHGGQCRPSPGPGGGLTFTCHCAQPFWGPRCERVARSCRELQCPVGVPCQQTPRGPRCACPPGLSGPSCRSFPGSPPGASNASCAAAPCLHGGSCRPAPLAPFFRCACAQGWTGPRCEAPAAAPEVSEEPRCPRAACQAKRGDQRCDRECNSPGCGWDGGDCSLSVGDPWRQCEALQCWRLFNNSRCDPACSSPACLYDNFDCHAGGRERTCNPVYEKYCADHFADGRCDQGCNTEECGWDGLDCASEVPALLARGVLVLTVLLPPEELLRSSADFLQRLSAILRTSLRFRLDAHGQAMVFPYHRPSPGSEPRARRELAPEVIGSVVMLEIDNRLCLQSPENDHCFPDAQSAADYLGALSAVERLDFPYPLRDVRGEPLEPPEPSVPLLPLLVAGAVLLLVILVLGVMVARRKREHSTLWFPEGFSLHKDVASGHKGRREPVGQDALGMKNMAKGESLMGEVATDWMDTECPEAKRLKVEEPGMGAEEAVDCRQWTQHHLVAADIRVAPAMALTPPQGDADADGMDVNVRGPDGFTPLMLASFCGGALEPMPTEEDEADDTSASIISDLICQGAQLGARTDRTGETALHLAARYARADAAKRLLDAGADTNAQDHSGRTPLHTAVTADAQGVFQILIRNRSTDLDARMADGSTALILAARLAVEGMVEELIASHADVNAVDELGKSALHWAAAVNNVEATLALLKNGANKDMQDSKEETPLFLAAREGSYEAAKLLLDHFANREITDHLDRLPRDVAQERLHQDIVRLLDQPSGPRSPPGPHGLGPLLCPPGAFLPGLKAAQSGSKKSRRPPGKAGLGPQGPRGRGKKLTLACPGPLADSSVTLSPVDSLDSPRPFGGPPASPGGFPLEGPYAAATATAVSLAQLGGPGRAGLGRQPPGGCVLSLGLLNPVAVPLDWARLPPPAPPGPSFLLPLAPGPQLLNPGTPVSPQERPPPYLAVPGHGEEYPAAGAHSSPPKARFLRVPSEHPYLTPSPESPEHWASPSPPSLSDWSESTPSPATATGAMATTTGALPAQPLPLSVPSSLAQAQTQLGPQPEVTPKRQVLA

[10] = small-molecule microarray binders of probe aEGFR, primary screen, biochemical, biotinylated probe, 635/667 nm fluorescence (AID 1097); details: higher = more signal;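 further: probe is a biotinylated anti-EGFR antibody binding compounds printed on slides; score combines fluorescence near 667 nm and signal to noise of each spot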

Row | Compound | composite z-score [1] | z-score [2] | z-score [3] | z-score [4] | composite z-score [5] | z-score [6] | composite z-score [7] | composite z-score [8] | composite z-score [9] | composite z-score [10]
1 | Cc1ccc([C@H]2C(C(=O)O)=C[C@@H](C)N2S(=O)(=O)c2ccc(C)cc2)cc1 | 0.896 | -0.495 (inactive) | -0.812 (inactive) | -0.422 (inactive) | 3.71 | -0.291 (inactive) | 0.0754 | -0.24 | -0.546 | -0.165
2 | C=CCC(OC(C)=O)[C@@H]1[C@@H](N(Cc2cccc3ccccc23)C(=O)c2ccc(C)cc2)c2cc(OCCCO)ccc2N1C(=O)Cc1ccc(OC)cc1 (stereo not given in full) | 0.479 | -3.36 (inactive) | 0.365 (inactive) | -1.4 (inactive) | -0.204 | 0.761 (inactive) | -0.128 | 0.146 | -0.139 | -0.0828
3 | CCCC[C@@H]1C[C@H]1[C@@H](NC(=O)c1ccc(-c2ccccc2)cc1)c1ccc(-c2ccccc2)cc1 | 0.407 | -0.38 (inactive) | -6.62 (inactive) | -2.47 (inactive) | 0.983 | -1.08 (inactive) | -0.0986 | 0.677 | 1 | -0.109
4 | CC(C)(C)OC(=O)CC[C@@]1(C(=O)NCCN2CCOCC2)N=C(c2ccc(OCCCO)cc2)O[C@@H]1c1ccccc1 | 1.57 | -0.444 (inactive) | 0.0418 (inactive) | -0.552 (inactive) | 3.1 | 1.03 (inactive) | 0.37 | 0.755 | 0.807 | 0.285
5 | C=CCC(OC(C)=O)[C@@H]1[C@@H](N(Cc2ccc(-c3cccc(C(F)(F)F)c3)o2)C(=O)c2ccc(C)cc2)c2cc(OCCCO)ccc2N1C(=O)c1ccc(-c2ccccc2)cc1 (stereo not given in full) | 0.0003 | 0.0652 (inactive) | -1.07 (inactive) | 0.271 (inactive) | 0.476 | 1.03 (inactive) | -0.194 | 0.507 | 0.46 | -0.139
6 | COCCOC(=O)N1C(=O)[C@@]2(c3cc(C#CC4(O)CCCCCC4)ccc31)[C@H](C(=O)N1CCCCCCC1)[C@H]1C(=O)O[C@H](c3ccccc3)[C@H](c3ccccc3)N1[C@@H]2c1ccccc1OCCO | 1.48 | 1.41 (inactive) | -1.07 (inactive) | 3.73 (inactive) | 3.22 | 0.431 (inactive) | 0.911 | 1.55 | 1.05 | 0.495
7 | O=C1O[C@H](c2ccccc2)[C@H](c2ccccc2)N2[C@H]1[C@@H](C(=O)O)[C@]1(C(=O)Nc3ccc(C#CC4=CCCCC4)cc31)[C@H]2c1ccc(OCCO)cc1 | 1.54 | 2.1 (inactive) | 1.14 (inactive) | -0.1 (inactive) | 3.06 | -0.413 (inactive) | -0.0104 | 1.34 | 1.1 | -0.0657
8 | CCOC(=O)C1=CCC(c2ccc([N+](=O)[O-])cc2)N(S(=O)(=O)c2ccc(C)cc2)C1 (stereo not given) | -0.394 | 1.33 (inactive) | 2.26 (inactive) | 4.61 (inactive) | 1.28 | 0.638 (inactive) | 0.0478 | -0.281 | 0.422 | 0.0296
9 | COC(=O)C[C@H]1O[C@]2(C(=O)N(Cc3ccccc3)c3ccc(NC(C)=O)cc32)[C@@H](C)[C@@H]1[Si](C)(C)c1ccc(OC)cc1 | 0.994 | 0.747 (inactive) | 0.19 (inactive) | 2.53 (inactive) | 1.56 | 0.0208 (inactive) | -0.082 | 1.09 | 1.14 | -0.108
10 | CC(C)C(=C=CC[C@H](O)c1cccc(OCCO)c1)C[C@H](O)COCc1ccccc1 | 0.975 | -0.0398 (inactive) | 0.299 (inactive) | -0.623 (inactive) | 1.92 | 0.299 (inactive) | -0.0616 | 0.551 | -0.243 | -0.081
11 | [N-]=[N+]=NCc1ccccc1[C@H]1OC(c2ccc(OCCCO)cc2)=N[C@@]1(CCS(=O)(=O)c1ccccc1)C(=O)N1CCOCC1 | 1.27 | 0.0373 (inactive) | 0.553 (inactive) | 2.23 (inactive) | 3.65 | 0.151 (inactive) | 0.663 | 0.346 | 1.1 | 0.302
12 | CC(C)NC(=O)[C@@H]1c2ccccc2C(=O)N(Cc2ccccc2)[C@H]1c1ccc(CO)cc1 | 0.347 | -0.726 (inactive) | -0.471 (inactive) | -0.945 (inactive) | 2.36 | -0.106 (inactive) | 0.12 | -0.905 | -0.376 | 0.243
13 | O=C(OCCF)C1=CCC(c2cccc(Cl)c2)O1 (stereo not given) | 0.581 | -3.17 (inactive) | -0.988 (inactive) | 2.82 (inactive) | 0.856 | -0.0288 (inactive) | -0.141 | 0.207 | 0.1 | -0.0121
14 | COC(=O)[C@]1(Cc2ccccc2N=[N+]=[N-])N=C(c2ccc(OCCCO)cc2)O[C@@H]1c1ccccc1N=[N+]=[N-] | 0.822 | 0.189 (inactive) | -0.0643 (inactive) | 14.9 (active) | 0.59 | -0.962 (inactive) | -0.166 | 0.347 | 0.251 | -0.0656
15 | COC(=O)[C@@]1(Cc2ccccc2)[C@H]2c3cc(C(=O)N(C)C)n(Cc4cc(C)n(C)n4)c3C[C@H]2CN1C(=O)c1ccccc1 | 0.0423 | -0.571 (inactive) | -0.528 (inactive) | -0.649 (inactive) | 3.96 | -0.564 (inactive) | 0.0382 | -0.127 | 0.809 | 0.238
16 | COC(=O)[C@@]1(Cc2ccccc2)N=C(c2ccc(OCCCO)cc2)O[C@H]1c1ccccc1N=[N+]=[N-] | 1.49 | 0.288 (inactive) | -2.2 (inactive) | 5.8 (inactive) | 1.35 | 0.319 (inactive) | 0.0484 | 0.884 | 0.802 | -0.0953
17 | COCCOC(=O)N1C(=O)[C@@]2(c3cc(C#CCNC(N)=O)ccc31)[C@H](c1ccccc1OCCO)N1[C@H](c3ccccc3)[C@H](c3ccccc3)OC(=O)[C@H]1[C@@H]2C(N)=O | 1.55 | 1.86 (inactive) | 1.59 (inactive) | 3.25 (inactive) | -0.0889 | -0.244 (inactive) | -0.0823 | 1.1 | 1.09 | -0.0512
18 | N[C@@H](Cc1ccccc1)Cn1cc(-c2ccccc2)nn1 | 0.043 | -0.814 (inactive) | -2.18 (inactive) | 0.371 (inactive) | 0.196 | -3 (inactive) | 0.323 | -0.0062 | -0.0488 | -0.0549
19 | C=CCOC(=O)[C@H]1[C@@H]2C(=O)O[C@@H](c3ccccc3)[C@@H](c3ccccc3)N2[C@@H](c2ccc(OCCOC(=O)[C@@H]3C[C@@H]4C(=O)NCC(=O)N4[C@@H]3c3ccc(O)cc3)cc2)[C@]12C(=O)Nc1ccccc12 | 1.56 | -4.85 (inactive) | -0.234 (inactive) | 1.47 (inactive) | 2.35 | 2.36 (inactive) | -0.153 | 1.81 | 1.12 | -0.0828
20 | C=CCNC(=O)[C@H]1[C@@H]2C(=O)O[C@@H](c3ccccc3)[C@@H](c3ccccc3)N2[C@@H](c2ccc(O)cc2)[C@]12C(=O)N(C(=O)OCCOC)c1ccc(C#CCCO)cc12 | 1.58 | 1.16 (inactive) | -0.47 (inactive) | 0.804 (inactive) | 2.97 | 1.07 (inactive) | -0.0916 | -0.176 | -0.15 | -0.0163
21 | COCCOC(=O)N1C(=O)[C@@]2(c3cc(C#CCNC(N)=O)ccc31)[C@H](c1ccc(OCCO)cc1)N1[C@H](c3ccccc3)[C@H](c3ccccc3)OC(=O)[C@H]1[C@@H]2C(=O)N1CCc2cc(OC)c(OC)cc2C1 | 0.993 | 1.46 (inactive) | 1.41 (inactive) | 4.56 (inactive) | 0.816 | 0.196 (inactive) | -0.0555 | 1.04 | 0.983 | -0.0007
22 | CCCCCN1CC=CC23O[C@@H]4C=CCOC(=O)[C@@H]4[C@H]2C(=O)N(CCCO)[C@@H]3C1=O (stereo not given in full) | 1.55 | 0.811 (inactive) | -0.717 (inactive) | -1.05 (inactive) | 3.5 | 3.09 (inactive) | -0.221 | 0.243 | 0.0152 | -0.185
23 | COCC1=C2[C@@H](CCc3ccccc3)OB(O)C[C@@H]2[C@@H]2C(=O)N(Cc3ccccc3)C(=O)[C@@H]2C1 | 0.229 | -0.471 (inactive) | -1.22 (inactive) | -0.37 (inactive) | 0.295 | -0.715 (inactive) | -0.155 | 0.198 | -0.0497 | -0.132
24 | CCOC(=O)[C@H]1C[C@H]2O[C@@]23C[C@H]1C(=O)N1CCCC1[C@@H]3O[Si](C)(C)C(C)(C)C (stereo not given in full) | 0.105 | -0.938 (inactive) | -3.58 (inactive) | -1.12 (inactive) | -0.0341 | -0.788 (inactive) | 0.807 | 0.478 | -0.288 | -0.149
25 | COCCOC(=O)N1C(=O)[C@@]2(c3cc(C#CC4=CCCCC4)ccc31)[C@H](C(=O)N1CCc3cc(OC)c(OC)cc3C1)[C@H]1C(=O)O[C@H](c3ccccc3)[C@H](c3ccccc3)N1[C@@H]2c1ccccc1OCCO | 1.01 | 1.51 (inactive) | 1.35 (inactive) | 2.78 (inactive) | 1.97 | 0.982 (inactive) | 0.0906 | 1.16 | 1.09 | 0.0238
26 | CCOC(=O)C1=CCC(c2ccc(C#N)cc2)N(S(=O)(=O)c2ccc(C)cc2)C1 (stereo not given) | 1.11 | -0.0764 (inactive) | 0.0767 (inactive) | 2.91 (inactive) | 2.64 | 0.394 (inactive) | 0.276 | -0.184 | 1.09 | -0.0297
27 | Cc1ccc(S[C@]2(C(=O)NC3CC3)CC(=O)N(Cc3ccccc3)[C@@H]2c2ccc(CO)cc2)cc1 | 0.0655 | -0.592 (inactive) | -0.852 (inactive) | -0.168 (inactive) | 2.08 | -0.445 (inactive) | 0.0704 | -0.347 | -0.462 | -0.0778
28 | CC(=O)C1=CCC(c2ccccc2)N(S(=O)(=O)c2ccc(C)cc2)C1 (stereo not given) | 1.53 | -1.31 (inactive) | 0.888 (inactive) | 4.92 (inactive) | 2.6 | -1.03 (inactive) | -0.0118 | 0.229 | 0.821 | -0.039
